A selection: hits, their analogues and other compounds. The true share with any hit is near 3.8%.
mIDH1 inhibitor = blocks human mutant IDH1 R132H enzyme; 0.093% of 390,000 active; IDH1-R132H enzyme, NADPH consumption, diaphorase/resazurin fluorescence; Potency, µM (titrated, usually from 76.6 µM), usual class: inhibitors; O75874; also: nearly all actives have a fitted effect of over 65% in size
Target sequence (O75874 whole entry R132H, stated change not applied): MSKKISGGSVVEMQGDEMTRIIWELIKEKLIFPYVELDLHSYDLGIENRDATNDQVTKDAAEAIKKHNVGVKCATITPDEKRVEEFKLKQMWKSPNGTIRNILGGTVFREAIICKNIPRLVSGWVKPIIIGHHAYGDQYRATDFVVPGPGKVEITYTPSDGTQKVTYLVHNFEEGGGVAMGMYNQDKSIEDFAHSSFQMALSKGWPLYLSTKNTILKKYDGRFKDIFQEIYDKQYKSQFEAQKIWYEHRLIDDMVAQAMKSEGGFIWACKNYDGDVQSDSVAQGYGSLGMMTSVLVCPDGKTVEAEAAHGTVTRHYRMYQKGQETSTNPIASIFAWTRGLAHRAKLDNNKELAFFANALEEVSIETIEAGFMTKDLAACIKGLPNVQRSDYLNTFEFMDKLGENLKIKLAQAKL
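IDH1-R132H (0.5 ug/mL dispensed) in pH 7.5 Tris buffer was preincubated 30 min with compound, then given a substrate mix of 0.016 mM NADPH and 2 mM alpha-KG for 80 min at room temperature; remaining NADPH was read by diaphorase/resazurin fluorescence.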
ELG1 DNA repair = inhibitors of ELG1-dependent DNA repair in HEK293T cells; 2.3% of 330,000 active; AID 504467; Potency, µM (highest dose often 46.1 µM), most hits filed as inhibitors; HEK293T ELG1-luciferase reporter, luminescence, 16 h; DNA damage induced by 5-fluorouridine; also: nearly all actives have a fitted effect of over 55% in size
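Step one: seed 2,000 cells per well. Step two: pin-transfer compound or DMSO alongside 5-fluorouridine. Step three: incubate 16 hr, 37 °C, 5% CO2. Step four: add ONE-Glo, wait 30 min, read luminescence.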
Nrf2 activator = Nrf2 pathway activation; Potency, µM (doses to about 46.1 µM), usual class: activators; 0.31% of 410,000 active; AREc32 ARE-luciferase reporter (MCF7-derived line), luminescence, 24 h; also: nearly all actives have a fitted effect of over 65% in size
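For detection, Steady-Glo was added and plates sat 30 min at RT; before that, AREc32_Fluc cells grown overnight in OPTI-MEM/5% FBS had been treated with 23 nL compound for 24 hr at 37 deg C.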
Nrf2 block = Nrf2 pathway inhibition; 2.1% of 360,000 active; Potency, µM (titrated, usually from 46 µM), hits mostly inhibitors; A549 ARE-Fluc reporter, luciferase luminescence, 18-24 h; AID 504444; also: nearly all actives have a fitted effect of over 60% in size
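A549 ARE_Fluc cells (5000/well, 5% FBS OPTI-MEM) pre-incubated 2 h, then treated with compounds 18-24 h at 37C/5% CO2 in concentration-response. CellTiter-Fluor viability read first; BugLite luciferase luminescence after 15 min at room temperature gives Nrf2 activity.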
A549 tox = A549 cytotoxicity, counter-screen for Nrf2 inhibitors; 0.16% of 390,000 active; A549 ARE-Fluc cells, CellTiter-Fluor viability, 18-24 h; Potency, µM (doses to about 46 µM), most hits filed as inhibitors
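Cytotoxicity counterscreen: CellTiter-Fluor fluorescence was measured in A549 ARE_Fluc cells after 18-24 h of compound exposure in a concentration series. The subsequent BugLite luminescent read reports ARE-luciferase activity.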
Numbers stand for hits; 0 = inactive; ? = inconclusive; - = not tested or not shown; [ ] = remark or other dose. Calls follow the shape of the dose curve; as a rule, active = well fitted curve in the direction sought with a large enough effect; inconclusive = small, poorly fitted or top-dose-only effect, or another doubt; inactive = no such curve, though single readings can be large; an effect the other way counts as inactive or inconclusive.

SMILES	mIDH1 inhibitor	ELG1 DNA repair	Nrf2 activator	Nrf2 block	A549 tox
CCOC(=O)CNC(=O)c1cc2c(=O)oc3ccccc3c2s1	0	-	0	0[9.27 µM]	0
O=C(NCCCN1CCN(c2ccc(F)cc2)CC1)C1CCCN(c2ncnc3c2nc2n3CCCCC2)C1 (stereo not drawn)	0	?	0	0	0
CN(Cc1ccc(Cl)cc1Cl)C(=O)c1cccc(S(=O)(=O)N2CCN(c3ccccc3)CC2)c1	0	?	0	?	0
COC(=O)c1ccc(-n2c(C)cc(-c3csc(NC(=O)c4ccc(S(=O)(=O)N(C)C)cc4)n3)c2C)cc1	0	13µM	0	0	0
Cc1ccc(N2CCN(S(=O)(=O)c3ccc(Cl)s3)CC2C)cc1 (stereo not drawn)	0	0	0	13µM	0
CCOc1cc(N2CCOCC2)c(OCC)cc1NC(=O)c1cnccn1	0	10.3µM	0	0	0
CC(=O)c1cccc(OC(=O)c2cc(S(=O)(=O)N3CCOCC3)ccc2N2CCCC2)c1	0	9.2µM	0	?	0
Cc1ccc(C)c(-n2nnnc2Sc2nnnn2-c2ccccc2)c1	0	21µM	0	?	?
Cn1nc(C(F)(F)F)c(C#N)c1N1CCN(c2ccccc2F)CC1	0	-	0	?	0
COc1ccc(-c2nnc(SCC(=O)Nc3sc4c(c3C#N)CCCC4)n2-c2ccccc2)cc1	0	0	0	?	0[1.84 µM]
O=C(Nc1ccn(Cc2c(F)c(F)cc(F)c2F)n1)c1ccc(COc2ccccc2Cl)cc1	0	?	0	20.6µM	0[1.84 µM]
COc1ccc(NC(=O)CN(C)CC(=O)Nc2sc3c(c2C#N)CCC3)cc1	0	?	0	0	0
CNc1cncc(-c2ccc(F)cc2F)n1	-	-	0	-	-
CCCN1CNc2c(c(=O)[nH]c(=S)n2CCc2cc(OC)ccc2OC)C1	-	-	-	0	?
CC(C)C(=O)N1CCN(c2ccc(NC(=O)c3ccc4c(c3)OCCO4)cc2Cl)CC1	0	5.8µM	0	-	?
Cc1ccc(NC(=O)COc2ccccc2C(N)=O)cc1S(=O)(=O)N1CCCCCC1	0	?	0	5.2µM	?
COc1cc2c[n+](C)c3c4ccccc4ccc3c2cc1OC	0	-	0	16µM	0
Cc1ccc(C(=O)Nc2ccc(S(=O)(=O)N3CCOCC3)cc2)cc1	0	0	0	0	0
COc1ccc(OC)c2c1C(=O)C(Cl)=C(Cl)C2=O	0	21µM	0	0	?
O=C(Nc1ccc(Cl)cc1)c1sccc1-n1cccc1	0	0	11µM	?	0
CCOC(=O)C1CC(CN2C(=O)c3ccccc3C2=O)OC1=O (stereo not drawn)	0	-	0	0	0
CC(=O)Nc1ccc(S(=O)(=O)Oc2ccc(C(=S)N3CCCCC3)cc2)cc1	0	?	0	21µM	0
Cc1cc([N+](=O)[O-])cc(/C=N\NC(=O)C2COc3ccccc3O2)c1O (stereo not drawn)	0	20.6µM	0	0	0
O=S(=O)(c1ccc(Oc2ccc(Br)cc2F)nc1)N1CCCCC1	0	?	0	16.4µM	0
CCCN1CCc2c(sc(NC(=O)c3ccc(S(=O)(=O)N(C)c4ccccc4)cc3)c2C(N)=O)C1	0	?	0	0	0
SMILES	mIDH1 inhibitor	ELG1 DNA repair	Nrf2 activator	Nrf2 block	A549 tox
COCCNC(=O)c1ccc2c(c1)N(Cc1ccc(C(F)(F)F)cc1)C(=O)c1ccccc1S2	0	-	0	?	0
COc1ccc(NC(=O)COc2ccccc2C(N)=O)cc1S(=O)(=O)N1CCCCC1	0	-	0	-	-
O=C(c1ccc(Cl)c(S(=O)(=O)N2CCCCCC2)c1)N1CCCC1	0	?	0	0	0
COc1ccc(CNCC(O)(c2ccccc2)c2ccccc2)cc1	0	0	0	?	0
Cc1ccc(Cn2nnc3c(=O)[nH]c(C4CCN(C(=O)c5cccs5)CC4)nc32)cc1	0	9.2µM	0	-	0
O=C(NNC1=Nc2ccccc2SC1)c1ccc(Cl)cc1	0	6.5µM	0	10µM	?
NS(=O)(=O)c1ccc(CNC(=S)Nc2ccc(Cl)c(Cl)c2)cc1	0	0	0	0	0
COc1ccc(CCNc2nc(-c3sc(C)nc3C)cs2)cc1OC	0	18µM	0	21µM	?
CCOc1ccc(CCNC(=O)c2cc3c(-c4ccccc4F)nn(C)c3s2)cc1OCC	0	-	0	18µM	0
COC(=O)C1=C[C@@H](C(=O)OC)C2C3=C(C(=O)[C@@]2(C)NC(=O)c2ccccc2)[C@H](C)[C@@H]2C(=O)N(C)C(=O)[C@@H]2[C@@H]3C1 (stereo partly drawn)	-	-	-	0	0
CCCCC(=O)Nc1ccc2nc(SCC(=O)N3CCOCC3)sc2c1	0	-	0	0	0
Cc1ncc(CC(=O)n2cc(C(=O)c3cc(F)ccc3O)cn2)s1	0	0	0	?	0
CC(C)(C)Nc1nc(C#N)nc(Nc2ccccc2)n1	-	-	-	0	0
CC1=C(C(=O)OCc2ccc(C)cc2)C(c2cccc(F)c2F)CC(=O)N1 (stereo not drawn)	0	-	0	23µM	0
O=C(Nc1ccc(NC(=O)c2ccco2)nc1)c1ccco1	0	?	0	?	0
CCOC(=O)c1c(NC(NC(=O)C(C)C)C(Cl)(Cl)Cl)sc2c1CCC2 (stereo not drawn)	0	0	0	23µM	?
COc1ccc(-c2cc3ccccc3nc2N)cc1OC	0	?	0	16.4µM	0
CC(=O)Nc1cccc(NC(=O)c2c(-c3c(Cl)cccc3Cl)noc2C)c1	0	0	0	0	0
CS(=O)(=O)c1nc(S(=O)(=O)c2ccc(Cl)cc2)c(N2CCOCC2)s1	0	0	6.31µM	?	0
COc1ccc(-n2c(N)c(C(=O)NCc3ccco3)c3nc4ccccc4nc32)cc1OC	0	6.5µM	0	0	0
CCC(C)(C)C1CCc2[nH]nc(C(=O)NCCN3CCOCC3)c2C1 (stereo not drawn)	0	0	0	0	0
Cc1ccc(CNC(=O)c2ccc(CSCc3ccccc3C)o2)cc1	0	-	0	-	0
Clc1ccc2nc(-c3ccccc3)c(Cc3ccsc3)n2c1	-	-	0	-	-
N#C/C(=C\c1ccc(Br)cc1)c1nc(-c2cc3cc(Br)ccc3oc2=O)cs1	0	-	0	0	0
CN(C)c1cc[n+](CC(=O)Nc2ccc(Oc3ccccc3)cc2)cc1	0	0	0	23.1µM	0
SMILES	mIDH1 inhibitor	ELG1 DNA repair	Nrf2 activator	Nrf2 block	A549 tox
Cc1nc2ccc(S(=O)(=O)NCC(=O)N3CCN(c4ccccc4)CC3)cc2s1	0	23.1µM	0	?	0
CCCOc1ccc(N2CC(C(=O)Nc3ccccc3C(=O)NCc3ccco3)CC2=O)cc1 (stereo not drawn)	0	18µM	0	-	0
CCc1cccc(C)c1NC(=O)c1cc(S(=O)(=O)N2CCOCC2)cn1C	0	-	0	0	0
COc1ccc(N2C(=O)/C(=C\c3ccco3)N=C2SCC(=O)N(C(C)C)C(C)C)cc1Cl	0	13µM	0	0	0
CCn1cc(/C=C(\NC(=O)c2ccc(OC)c(OC)c2)C(=O)NCCCn2ccnc2)c2ccccc21	0	-	0	0	0
CS(=O)(=O)n1nc(OC(=O)c2cccc3ccccc23)cc1N	0	0	14µM	0	0
O=C(N/N=C/c1cccc(O)c1)c1cc(-c2ccccc2)nc2ccccc12	0	?	0	0	0
